From PubChem BioAssay (NCATS)
Records with an inconclusive call do not appear. Active and inactive are the calls of the source. Calls come from the whole dose curve; as a rule, active = well fitted curve in the direction sought with a large enough effect; inconclusive = small, poorly fitted or top-dose-only effect, or another doubt; inactive = no such curve, though single readings can be large; an effect the other way counts as inactive or inconclusive.

What was measured:
[1] = Quantitative High-Throughput drug screen in 47 multiple myeloma cell lines against the NCATS MIPE library collection: JIM3_ECACC cell viability assay (AID 1918963; note: nearly all actives have a fitted effect of over 35% in size)
In short: (§1)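 Relative luminescence from CellTiter-Glo served as the viability signal, referenced to DMSO-treated (100%) and cell-free medium (0%) controls. Treatment lasted 48 hours at 37C with 500 cells per well.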

[2] = Quantitative High-Throughput drug screen in 47 multiple myeloma cell lines against the NCATS MIPE library collection: JIM1_ECACC cell viability assay (AID 1918964)
In short: (§2)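 We plated 500 myeloma cells per well, pinned in MIPE 4.0 compounds, and incubated for 48 hours at 37C. ATP was then quantified with CellTiter-Glo, with DMSO and media-only wells defining 100% and 0%.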

[3] = Quantitative High-Throughput drug screen in 47 multiple myeloma cell lines against the NCATS MIPE library collection: INA6_PLB cell viability assay (AID 1918965; note: nearly all actives have a fitted effect of over 55% in size)
In short: as §1

[4] = Quantitative High-Throughput drug screen in 47 multiple myeloma cell lines against the NCATS MIPE library collection: Karpas25_ECACC cell viability assay (AID 1918968; note: nearly all actives have a fitted effect of over 35% in size)
In short: as §2

[5] = Quantitative High-Throughput drug screen in 47 multiple myeloma cell lines against the NCATS MIPE library collection: KMS26_JCRB cell viability assay (AID 1918975); note: nearly all actives have a fitted effect of over 45% in size
In short: (§3)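 qHTS of the MIPE 4.0 collection: 500 myeloma cells/well, 48 h drug exposure at 37C in 5% CO2, then CellTiter-Glo for 5 min at room temperature before luminescence reading.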

[6] = Quantitative High-Throughput drug screen in 47 multiple myeloma cell lines against the NCATS MIPE library collection: MM1R_ATCC cell viability assay (AID 1918981); note: nearly all actives have a fitted effect of over 35% in size
In short: (§4)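 Readout: median RLU from CellTiter-Glo after 5 min at room temperature. Preceding step was 48 h drug treatment of 500 cells/well at 37 °C, 5% CO2, with DMSO-only and media-only control wells.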

[7] = Quantitative High-Throughput drug screen in 47 multiple myeloma cell lines against the NCATS MIPE library collection: H1112_PLB cell viability assay (AID 1918967; note: nearly all actives have a fitted effect of over 30% in size)
In short: as §2

[8] = Quantitative High-Throughput drug screen in 47 multiple myeloma cell lines against the NCATS MIPE library collection: KMS27_JCRB cell viability assay (AID 1918970); note: nearly all actives have a fitted effect of over 30% in size
In short: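 CellTiter-Glo luminescence after 48 h drug exposure at 37 °C; 500 cells/well, 1536-well format, pin-tool compound addition; DMSO = 100%, media-only = 0% viability.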

[9] = Quantitative High-Throughput drug screen in 47 multiple myeloma cell lines against the NCATS MIPE library collection: KMS12BM_JCRB cell viability assay (AID 1918971); note: nearly all actives have a fitted effect of over 35% in size
In short: as §3

[10] = Quantitative High-Throughput drug screen in 47 multiple myeloma cell lines against the NCATS MIPE library collection: LP1_DSMZ cell viability assay (AID 1918982); note: nearly all actives have a fitted effect of over 35% in size
In short: as §4

[11] = Quantitative High-Throughput drug screen in 47 multiple myeloma cell lines against the NCATS MIPE library collection: KMS28PE_JCRB cell viability assay (AID 1918983); note: nearly all actives have a fitted effect of over 35% in size
In short: as §4

[12] = Quantitative High-Throughput drug screen in 47 multiple myeloma cell lines against the NCATS MIPE library collection: KMS12PE_JCRB cell viability assay (AID 1918972); note: nearly all actives have a fitted effect of over 30% in size
In short: as §1

[13] = Quantitative High-Throughput drug screen in 47 multiple myeloma cell lines against the NCATS MIPE library collection: MMM1_PLB cell viability assay (AID 1918976); note: nearly all actives have a fitted effect of over 35% in size
In short: as §4

[14] = Quantitative High-Throughput drug screen in 47 multiple myeloma cell lines against the NCATS MIPE library collection: MOLP8_DSMZ cell viability assay (AID 1918977); note: nearly all actives have a fitted effect of over 45% in size
In short: as §4

[15] = Quantitative High-Throughput drug screen in 47 multiple myeloma cell lines against the NCATS MIPE library collection: NCIH929_DSMZ cell viability assay (AID 1918978); note: nearly all actives have a fitted effect of over 35% in size
In short: as §4

[16] = Quantitative High-Throughput drug screen in 47 multiple myeloma cell lines against the NCATS MIPE library collection: OCIMY1_PLB cell viability assay (AID 1918979); note: nearly all actives have a fitted effect of over 35% in size
In short: as §4

[17] = Quantitative High-Throughput drug screen in 47 multiple myeloma cell lines against the NCATS MIPE library collection: KMS21BM_JCRB cell viability assay (AID 1918974); details: ATP luminescence, 48 h; viability: at 45.8 µM (top of the series) unless noted
In short: as §2

[18] = Quantitative High-Throughput drug screen in 47 multiple myeloma cell lines against the NCATS MIPE library collection: MM1S_ATCC cell viability assay (AID 1918980); note: nearly all actives have a fitted effect of over 45% in size
In short: as §4

[19] = Quantitative High-Throughput drug screen in 47 multiple myeloma cell lines against the NCATS MIPE library collection: JJN3_DSMZ cell viability assay (AID 1918966; note: nearly all actives have a fitted effect of over 50% in size)
In short: as §2

[20] = Quantitative High-Throughput drug screen in 47 multiple myeloma cell lines against the NCATS MIPE library collection: KMS20_JCRB cell viability assay (AID 1918973); note: nearly all actives have a fitted effect of over 45% in size
In short: as §2
Potency is the fitted concentration of half-maximal effect.

CC(C)(C)NC(=O)[C@H]1CN(Cc2cccnc2)CCN1C[C@@H](O)C[C@@H](Cc1ccccc1)C(=O)N[C@H]1c2ccccc2C[C@H]1O
active: Potency [1] 5260 nM | Potency [3] 20900 nM | Potency [4] 4180 nM | Potency [5] 20900 nM | Potency [6] 26400 nM
inactive: Potency [2]

COc1ccc(CC2c3cc(OC)c(OC)cc3CC[N+]2(C)CCC(=O)OCCCCCOC(=O)CC[N+]2(C)CCc3cc(OC)c(OC)cc3C2Cc2ccc(OC)c(OC)c2)cc1OC (centres undefined)
inactive: viability, percent of control [1] 105% [at 5.15 µM] | viability (% of DMSO) [2] 83.6% [at 5.15 µM] | viability [7] 104% [at 5.15 µM] | viability (% of control) [4] 100% [at 5.15 µM] | viability (% of DMSO) [8] 108% [at 5.15 µM] | viability, % of DMSO [9] 113% [at 5.15 µM] | viability (% of DMSO) [5] 102% [at 5.15 µM] | viability (% of control) [10] 101% [at 5.15 µM] | viability, % of DMSO control [11] 105% [at 5.15 µM]

CC(C)Nc1cc(C(F)(F)F)cc2nc(NC(=O)c3cccnc3)nn12
active: Potency [13] 1870 nM
inactive: Potency [1] | Potency [2] | Potency [7] | Potency [4] | Potency [8] | Potency [12] | Potency [14] | Potency [15] | Potency [16] | Potency [6] | Potency [10] | Potency [11]

COc1ccc(C=Cc2cc(OC)c(OC)c(OC)c2)cc1O
inactive: Potency [1] | Potency [2] | Potency [3] | Potency [7] | Potency [4] | Potency [8] | Potency [17] | Potency [13] | Potency [15] | Potency [16] | Potency [10]

COC(=O)C[C@](O)(CCCC(C)(C)O)C(=O)O[C@@H]1C(OC)=C[C@]23CCCN2CCc2cc4c(cc2[C@H]13)OCO4
inactive: Potency [1] | Potency [2] | Potency [7] | Potency [8] | Potency [9] | Potency [14] | Potency [15] | Potency [16] | Potency [18] | Potency [10] | Potency [11]

CC(C)c1nn(-c2c(Cl)cccc2Cl)c2nc(Cc3ccc(OCCO)cc3)[nH]c(=O)c12
active: Potency [1] 166 nM | Potency [3] 83.3 nM | Potency [19] 83.3 nM | Potency [7] 235 nM | Potency [4] 37.2 nM | Potency [9] 74.3 nM | Potency [20] 166 nM | Potency [5] 148 nM | Potency [13] 148 nM | Potency [14] 132 nM | Potency [15] 105 nM | Potency [16] 235 nM | Potency [18] 41.8 nM | Potency [6] 41.8 nM | Potency [10] 132 nM | Potency [11] 296 nM
inactive: Potency [8] | Potency [12] | Potency [17]

CCNC(=O)Nc1ccc2ncc(Nc3ccc(C)cc3)nc2n1
inactive: Potency [11]
active: Potency [1] 4690 nM | Potency [2] 935 nM | Potency [7] 5900 nM | Potency [4] 5900 nM | Potency [8] 526 nM | Potency [12] 2350 nM | Potency [13] 14800 nM | Potency [15] 7430 nM | Potency [6] 18700 nM

CCOc1ccccc1OCCNC(C)Cc1ccc(OC)c(S(N)(=O)=O)c1 (centres undefined)
inactive: Potency [1] | Potency [2] | Potency [19] | Potency [7] | Potency [8] | Potency [12] | Potency [20] | Potency [5] | Potency [14] | Potency [15] | Potency [18] | Potency [6] | Potency [11]

CCCCCCCCCC(=O)N[C@@H](Cc1c[nH]c2ccccc12)C(=O)N[C@H](CC(N)=O)C(=O)N[C@@H](CC(=O)O)C(=O)N[C@@H]1C(=O)NCC(=O)N[C@@H](CCCN)C(=O)N[C@@H](CC(=O)O)C(=O)N[C@H](C)C(=O)N[C@@H](CC(=O)O)C(=O)NCC(=O)N[C@H](CO)C(=O)N[C@@H]([C@@H](C)CC(=O)O)C(=O)N[C@@H](CC(=O)c2ccccc2N)C(=O)O[C@@H]1C
inactive: Potency [1] | Potency [2] | Potency [4] | Potency [8] | Potency [9] | Potency [12] | Potency [14] | Potency [15] | Potency [16] | Potency [6] | Potency [11]

CN1c2cc(O)c(N=NC(N)=O)cc2CC1S(=O)(=O)O (centres undefined)
inactive: Potency [1] | Potency [2] | Potency [3] | Potency [4] | Potency [8] | Potency [9] | Potency [12] | Potency [20] | Potency [5] | Potency [14] | Potency [15] | Potency [6] | Potency [10] | Potency [11]

O=C(O)[C@H](Cc1c[nH]c2ccccc12)N1C(=O)c2ccccc2C1=O
inactive: Potency [1] | Potency [2] | Potency [4] | Potency [12] | Potency [20] | Potency [17] | Potency [5] | Potency [14] | Potency [16] | Potency [10] | Potency [11]
active: Potency [15] 54000 nM | Potency [18] 42900 nM

CCC1=C[C@@H]2CN(C1)Cc1c([nH]c3ccccc13)[C@@](C(=O)OC)(c1cc3c(cc1OC)N(C)[C@@H]1[C@@](O)(C(=O)OC)[C@H](OC(C)=O)[C@]4(CC)C=CCN5CC[C@]31[C@@H]54)C2
active: Potency [1] 14.8 nM | Potency [2] 1.9 nM | Potency [19] 7430 nM | Potency [7] 148 nM | Potency [4] 18.7 nM | Potency [8] 4.7 nM | Potency [9] 26.4 nM | Potency [12] 9.3 nM | Potency [20] 23.5 nM | Potency [17] 33.2 nM | Potency [5] 2960 nM | Potency [13] 1870 nM | Potency [14] 33.2 nM | Potency [15] 2090 nM | Potency [16] 2090 nM | Potency [18] 372 nM | Potency [6] 187 nM | Potency [10] 33.2 nM

Cc1cc(Nc2nc(N[C@@H](C)c3ccc(F)cc3)c(C#N)cc2F)n[nH]1
active: Potency [1] 3720 nM | Potency [2] 296 nM | Potency [3] 372 nM | Potency [7] 16600 nM | Potency [4] 1480 nM | Potency [8] 935 nM | Potency [12] 935 nM | Potency [20] 5260 nM | Potency [13] 6620 nM | Potency [15] 13200 nM | Potency [18] 20900 nM | Potency [6] 3320 nM | Potency [11] 935 nM

Cc1ccc(CN2CCNCC2)cc1NC(=O)CNc1ccc(F)c(F)c1
active: Potency [4] 5900 nM | Potency [13] 16600 nM | Potency [18] 2640 nM | Potency [6] 26400 nM | Potency [11] 20900 nM
inactive: Potency [1] | Potency [2] | Potency [19] | Potency [7] | Potency [8] | Potency [12] | Potency [20] | Potency [15] | Potency [16]

CC[C@H]1CN2CCc3cc(OC)c(OC)cc3[C@H]2C[C@@H]1C[C@@H]1NCCc2cc(OC)c(OC)cc21
active: Potency [1] 264 nM | Potency [3] 52.6 nM | Potency [19] 209 nM | Potency [7] 264 nM | Potency [4] 118 nM | Potency [8] 148 nM | Potency [9] 209 nM | Potency [12] 132 nM | Potency [20] 590 nM | Potency [17] 264 nM | Potency [5] 187 nM | Potency [13] 264 nM | Potency [14] 105 nM | Potency [15] 469 nM | Potency [16] 833 nM | Potency [18] 83.3 nM | Potency [6] 187 nM | Potency [10] 332 nM | Potency [11] 296 nM
